Measured values: paper PMC13541613, “GHT-SELEX demonstrates unexpectedly high intrinsic sequence specificity and complex DNA binding of many human transcription factors”

Each sequence was assayed against ZNF721 DBD2 (Homo sapiens, UniProt Q8TF20-2 395-923) (assay: HT-SELEX; 20 mM HEPES pH 7, 140 mM KCl, 5 mM NaCl, 1 mM K2HPO4, 2 mM MgSO4, 100 uM EGTA, ZnSO4, 0.1% Tween20; room temperature, 1 h; high values mean tight binding). Conditions: protein: ivt; tags: eGFP (N-terminal); dsDNA, one strand shown.
Chain of ZNF721 DBD2 (Q8TF20 383-911): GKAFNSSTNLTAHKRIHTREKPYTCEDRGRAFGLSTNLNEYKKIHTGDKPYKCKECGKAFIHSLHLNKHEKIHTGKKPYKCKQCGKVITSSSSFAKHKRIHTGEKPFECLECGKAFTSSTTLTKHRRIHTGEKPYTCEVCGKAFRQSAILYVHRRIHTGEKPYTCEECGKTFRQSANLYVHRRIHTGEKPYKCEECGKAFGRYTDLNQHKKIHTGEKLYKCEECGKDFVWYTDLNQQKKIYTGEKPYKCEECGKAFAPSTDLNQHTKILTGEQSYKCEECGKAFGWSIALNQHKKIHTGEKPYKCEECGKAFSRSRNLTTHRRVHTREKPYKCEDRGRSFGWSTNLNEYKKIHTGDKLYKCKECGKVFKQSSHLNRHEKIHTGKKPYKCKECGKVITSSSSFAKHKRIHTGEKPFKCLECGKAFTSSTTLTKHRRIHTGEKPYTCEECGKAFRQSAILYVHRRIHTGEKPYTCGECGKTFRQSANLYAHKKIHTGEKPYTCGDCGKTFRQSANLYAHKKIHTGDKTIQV
Method in brief: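 Full-length or DNA-binding-domain forms of a tagged transcription factor were produced in HEK293 lysate or cell-free extract and immobilised on beads. Incubation with a randomized 40-base DNA library ran for 1 h at room temperature in HEPES/KCl low-stringency buffer with Tween20, after which bound DNA was washed, heat-eluted, PCR-amplified over successive cycles and Illumina-sequenced. Binding strength is given as the relative k-mer count in selected reads, higher for tighter binding.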
For CCCCCCACCG, the binding signal was 0.0036 relative 10-mer count.
AAAAAAGCAT showed a binding signal of 0.067 relative 10-mer count.
CTCCCCACCA was tested, and the binding signal was 0.00587 relative 10-mer count.
Work on GCGTACCCTA yielded a binding signal of 0.0775 relative 10-mer count.
In the case of CCTCCTCCCC, the binding signal is reported as 0.00527 relative 10-mer count.
GTGGGGTGGA showed a binding signal of 0.00539 relative 10-mer count.
In the case of CCCCCCTCCA, the binding signal is reported as 0.0024 relative 10-mer count.
Sequence ACAAAAAAAC has a binding signal of 0.0972 relative 10-mer count.
CCCCACCCAA was tested, and the binding signal was 0.00491 relative 10-mer count.
Sequence CAACAAAACA has a binding signal of 0.116 relative 10-mer count.
CCGCCGCCCC showed a binding signal of 0.00168 relative 10-mer count.
In the case of AAAAAAGCGC, the binding signal is reported as 0.015 relative 10-mer count.
For CCAAAAAAAA, the binding signal was 0.0966 relative 10-mer count.
With CTCCCCTCCC the binding signal was 0.00455 relative 10-mer count.
ACCCTCCCAC gave a binding signal of 0.00587 relative 10-mer count.
CCCCCGCGCC showed a binding signal of 0.00336 relative 10-mer count.
With AAAGCTATCC the binding signal was 0.00156 relative 10-mer count.
CCACCACCGC gave a binding signal of 0.00503 relative 10-mer count.
With CCCGCCCCCA the binding signal was 0.00132 relative 10-mer count.
AAAGCAGTAC showed a binding signal of 0.0905 relative 10-mer count.
In the case of AGCGTTTCCA, the binding signal is reported as 0.459 relative 10-mer count.
CATCCCCACC was tested, and the binding signal was 0.0188 relative 10-mer count.
AGGGGGGAGG was tested, and the binding signal was 0.00384 relative 10-mer count.
AAAAAAGCGG gave a binding signal of 0.0279 relative 10-mer count.
With ACAAAAAAAG the binding signal was 0.0533 relative 10-mer count.
CGCCACCCAC was tested, and the binding signal was 0.00372 relative 10-mer count.
Sequence AAAAAAAAGC has a binding signal of 0.125 relative 10-mer count.
Sequence AGCGTATCCT has a binding signal of 0.192 relative 10-mer count.
CTCCCACCCC gave a binding signal of 0.00455 relative 10-mer count.
Sequence CCCCGTCCCC has a binding signal of 0.00192 relative 10-mer count.
Sequence CCACCGCCCC has a binding signal of 0.00455 relative 10-mer count.
With CCCATCCCCA the binding signal was 0.00551 relative 10-mer count.
Sequence CCCGCCCCAC has a binding signal of 0.00252 relative 10-mer count.
In the case of GGGAGGGGGA, the binding signal is reported as 0.00395 relative 10-mer count.
With CCGACCCACC the binding signal was 0.00467 relative 10-mer count.
Sequence CCCCACCCCC has a binding signal of 0.00419 relative 10-mer count.
With GCTTCATACA the binding signal was 0.0018 relative 10-mer count.
Work on CCGCCCACCC yielded a binding signal of 0.0018 relative 10-mer count.
With GCCACCCCCC the binding signal was 0.00348 relative 10-mer count.
In the case of CCCACACCCA, the binding signal is reported as 0.00455 relative 10-mer count.
